Reference: paper PMC7862700, “An all-to-all approach to the identification of sequence-specific readers for epigenetic DNA modifications on cytosine”

Legend:
Assay in all cases: DAPPL (digital affinity profiling via proximity ligation, sequencing); 10 mM Tris-HCl pH 7.5, 50 mM NaCl, 1 mM DTT, 4% glycerol, room temperature, 30 min; GST-TFs on glutathione beads, 16-mer random dsDNA library, 0.1% formaldehyde crosslink after washing; high values mean tight binding
Conditions in all cases: protein: recombinant; tags: N-terminal GST; dsDNA, one strand shown
FLI1 = target: T1, FLI1 (Homo sapiens, UniProt Q01543 1-452)
T1 sequence: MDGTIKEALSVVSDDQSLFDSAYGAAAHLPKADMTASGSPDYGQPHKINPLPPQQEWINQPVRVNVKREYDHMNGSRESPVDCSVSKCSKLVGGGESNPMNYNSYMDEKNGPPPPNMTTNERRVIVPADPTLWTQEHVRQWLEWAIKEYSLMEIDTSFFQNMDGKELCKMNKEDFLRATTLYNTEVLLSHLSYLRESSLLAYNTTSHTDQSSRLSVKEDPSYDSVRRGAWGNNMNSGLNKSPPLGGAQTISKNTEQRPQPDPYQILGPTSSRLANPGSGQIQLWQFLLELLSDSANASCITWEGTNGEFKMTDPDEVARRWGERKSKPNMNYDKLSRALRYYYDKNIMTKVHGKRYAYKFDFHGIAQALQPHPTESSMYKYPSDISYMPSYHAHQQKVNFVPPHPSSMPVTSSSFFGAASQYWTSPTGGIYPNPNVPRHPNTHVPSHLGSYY
How it was run: (§1)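 Binding signal is defined as a hexamer's read frequency for one factor over its frequency for the tag-only sample. To obtain reads, GST-fused human transcription factors were expressed in yeast, captured on glutathione beads, barcoded with DNA and pooled with that sample. Pools met 200 nmole of a 16-mer random double-stranded DNA library in Tris/NaCl/DTT/glycerol buffer for 30 min at room temperature before washing, 0.1% formaldehyde crosslinking, proximity ligation (BsaI/T4 ligase, 1 h, 37 °C), PCR and Illumina NextSeq500 sequencing.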

ELK1 = target: T2, ELK1 (Homo sapiens, UniProt P19419 1-428)
T2 sequence: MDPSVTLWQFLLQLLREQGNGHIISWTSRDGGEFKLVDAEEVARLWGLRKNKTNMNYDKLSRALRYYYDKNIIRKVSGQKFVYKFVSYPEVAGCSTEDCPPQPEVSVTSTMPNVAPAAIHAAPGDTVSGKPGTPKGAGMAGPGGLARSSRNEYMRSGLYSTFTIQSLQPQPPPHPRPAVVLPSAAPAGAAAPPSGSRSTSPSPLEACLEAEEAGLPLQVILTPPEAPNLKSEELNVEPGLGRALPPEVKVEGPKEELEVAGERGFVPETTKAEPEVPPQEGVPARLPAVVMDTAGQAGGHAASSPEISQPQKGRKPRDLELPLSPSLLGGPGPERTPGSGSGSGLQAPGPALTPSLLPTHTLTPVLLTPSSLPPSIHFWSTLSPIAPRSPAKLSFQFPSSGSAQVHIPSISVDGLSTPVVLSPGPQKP
How it was run: as §1

GABPA = target: T3, GABPA (Homo sapiens, UniProt Q06546 1-454)
T3 sequence: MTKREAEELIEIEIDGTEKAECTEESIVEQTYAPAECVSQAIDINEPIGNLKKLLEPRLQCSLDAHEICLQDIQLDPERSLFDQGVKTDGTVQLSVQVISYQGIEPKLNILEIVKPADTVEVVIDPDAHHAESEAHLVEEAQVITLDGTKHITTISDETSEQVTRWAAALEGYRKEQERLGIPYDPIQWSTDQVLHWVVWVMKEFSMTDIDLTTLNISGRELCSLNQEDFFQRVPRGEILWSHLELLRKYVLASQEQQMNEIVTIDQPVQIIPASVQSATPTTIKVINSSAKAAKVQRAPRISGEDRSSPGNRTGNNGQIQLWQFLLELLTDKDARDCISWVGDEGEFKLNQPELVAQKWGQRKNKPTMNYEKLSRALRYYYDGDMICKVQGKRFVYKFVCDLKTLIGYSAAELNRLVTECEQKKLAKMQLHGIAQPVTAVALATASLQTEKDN
How it was run: as §1

ERG = target: T4, ERG (Homo sapiens, UniProt P11308 1-479)
T4 sequence: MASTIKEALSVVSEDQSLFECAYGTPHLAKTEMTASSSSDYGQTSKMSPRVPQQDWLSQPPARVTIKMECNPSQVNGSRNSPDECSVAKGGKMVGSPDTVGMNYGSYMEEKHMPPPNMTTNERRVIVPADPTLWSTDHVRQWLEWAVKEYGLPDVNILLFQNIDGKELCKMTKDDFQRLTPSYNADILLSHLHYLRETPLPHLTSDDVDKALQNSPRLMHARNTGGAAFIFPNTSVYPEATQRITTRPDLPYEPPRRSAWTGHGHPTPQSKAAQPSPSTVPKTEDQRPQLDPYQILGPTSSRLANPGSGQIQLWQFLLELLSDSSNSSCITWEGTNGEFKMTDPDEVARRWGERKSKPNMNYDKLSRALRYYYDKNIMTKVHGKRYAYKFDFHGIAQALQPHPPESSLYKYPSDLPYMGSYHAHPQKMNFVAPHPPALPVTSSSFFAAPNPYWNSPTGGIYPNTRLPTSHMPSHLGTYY
How it was run: as §1

ELF1 = ELF1 (Homo sapiens, UniProt P32519 1-619)
Sequence of ELF1 (P32519 whole entry): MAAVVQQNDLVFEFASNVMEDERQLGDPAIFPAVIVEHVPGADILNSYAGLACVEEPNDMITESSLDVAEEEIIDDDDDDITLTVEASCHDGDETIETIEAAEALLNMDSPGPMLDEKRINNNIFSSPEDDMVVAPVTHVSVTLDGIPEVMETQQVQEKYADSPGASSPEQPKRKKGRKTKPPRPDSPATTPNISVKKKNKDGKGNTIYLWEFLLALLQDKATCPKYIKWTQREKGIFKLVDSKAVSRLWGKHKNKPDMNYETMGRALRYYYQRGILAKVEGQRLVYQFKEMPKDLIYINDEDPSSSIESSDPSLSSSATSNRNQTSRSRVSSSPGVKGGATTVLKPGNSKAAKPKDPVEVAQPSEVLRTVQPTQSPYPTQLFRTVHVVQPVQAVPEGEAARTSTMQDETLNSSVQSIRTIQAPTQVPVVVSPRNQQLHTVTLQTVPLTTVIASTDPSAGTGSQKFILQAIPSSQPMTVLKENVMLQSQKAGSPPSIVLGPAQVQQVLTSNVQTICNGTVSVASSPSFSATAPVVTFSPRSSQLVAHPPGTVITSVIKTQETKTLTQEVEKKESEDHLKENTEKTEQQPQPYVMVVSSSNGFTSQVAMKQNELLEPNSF
How it was run: as §1

EHF = target: T5, EHF (Homo sapiens, UniProt Q9NZC4 1-300)
T5 sequence: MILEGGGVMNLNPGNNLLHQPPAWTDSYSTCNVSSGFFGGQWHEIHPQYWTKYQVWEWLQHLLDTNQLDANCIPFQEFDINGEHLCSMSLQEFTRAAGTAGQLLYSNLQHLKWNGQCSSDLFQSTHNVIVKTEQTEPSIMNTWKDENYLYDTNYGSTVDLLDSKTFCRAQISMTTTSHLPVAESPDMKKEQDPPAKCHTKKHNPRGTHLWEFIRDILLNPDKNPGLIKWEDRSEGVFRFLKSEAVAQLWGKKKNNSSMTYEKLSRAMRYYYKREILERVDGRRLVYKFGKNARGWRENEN
How it was run: as §1

SPI1 = SPI1 (Homo sapiens, UniProt P17947 1-270)
How it was run: as §1

SPIB = SPIB (Homo sapiens, UniProt Q01892 1-262)
Sequence of SPIB (Q01892 whole entry): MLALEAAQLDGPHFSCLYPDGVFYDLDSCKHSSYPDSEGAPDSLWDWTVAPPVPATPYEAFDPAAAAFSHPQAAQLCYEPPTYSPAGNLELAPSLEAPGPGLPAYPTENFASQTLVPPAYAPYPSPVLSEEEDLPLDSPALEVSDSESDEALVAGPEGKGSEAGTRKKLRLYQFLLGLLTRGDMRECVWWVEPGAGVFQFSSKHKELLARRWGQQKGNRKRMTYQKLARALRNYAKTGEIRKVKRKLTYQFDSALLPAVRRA
How it was run: as §1

ELK3 = target: T6, ELK3 (Homo sapiens, UniProt P41970 1-407)
T6 sequence: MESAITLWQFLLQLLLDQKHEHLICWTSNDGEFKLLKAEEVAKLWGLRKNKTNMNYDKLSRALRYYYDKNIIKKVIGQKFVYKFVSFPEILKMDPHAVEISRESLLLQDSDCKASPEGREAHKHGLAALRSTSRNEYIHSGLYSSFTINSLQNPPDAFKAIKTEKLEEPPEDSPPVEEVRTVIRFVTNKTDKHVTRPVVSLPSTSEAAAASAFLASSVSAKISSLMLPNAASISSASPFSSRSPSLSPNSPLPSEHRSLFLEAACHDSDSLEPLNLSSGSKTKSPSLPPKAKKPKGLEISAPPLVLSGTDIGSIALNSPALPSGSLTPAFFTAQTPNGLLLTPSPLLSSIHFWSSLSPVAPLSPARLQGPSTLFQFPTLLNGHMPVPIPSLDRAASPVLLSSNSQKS
How it was run: as §1

ATATCG
binding signal (FLI1): 1.09 fold enrichment (6-mer frequency, TF over GST control)
binding signal (ELK1): 1.16 fold enrichment (6-mer frequency, TF over GST control)
binding signal (GABPA): 1.14 fold enrichment (6-mer frequency, TF over GST control)
binding signal (ERG): 1.08 fold enrichment (6-mer frequency, TF over GST control)
binding signal (ELF1): 1.16 fold enrichment (6-mer frequency, TF over GST control)
binding signal (EHF): 1.13 fold enrichment (6-mer frequency, TF over GST control)
binding signal (SPI1): 1.23 fold enrichment (6-mer frequency, TF over GST control)
binding signal (SPIB): 1.17 fold enrichment (6-mer frequency, TF over GST control)
binding signal (ELK3): 1.19 fold enrichment (6-mer frequency, TF over GST control)
